Assay outcomes: PubChem, University of Kansas High Throughput Screening Laboratory
mHTT-CaM PPI inh: mutant huntingtin-calmodulin interaction inhibitors – biochemical, AlphaScreen, primary screen; AlphaScreen His-mHTT/GST-CaM binding, luminescence; inhibition, % at 15 µM; AID 1671202, 2021; 190,000 tested, 3.6% active; P42858
Pf apPOL block: Pf-apPOL inhibitors, biochemical, fluorescence. Recombinant Pf-apPOL, molecular beacon fluorescence, 1.5 h. 210,000 tested, 0.25% active. inhibition, % at 10 µM. AID 1794808, 2022
Hits are given with their value; i = inactive; nt = no result given; ! = repeats disagree. Many of the other results were omitted from the sample, so hits are more common in it than they were. Rule as the data show it: active = inhibition above about 50%; inactive = the rest.

SMILES	mHTT-CaM PPI inh	Pf apPOL block
COc1ccc(CNc2nc(-c3cccs3)cc(C(F)(F)F)n2)cc1	i	i
CC1=C/C(=C/c2ccc(-c3ccc(C)cc3)o2)C(=O)O1	85.0	i
Cc1ccc2c(c1)/C(=c1\sc3nc4ccccc4n3c1=O)C(=O)N2	i	55
O=C1NC2(CCN(Cc3ccccc3)CC2)N=C1c1cccc(Cl)c1	i	i
CC1CC(Nc2ccccc2)c2ccccc2N1C(=O)Cc1ccccc1 (configuration not stated)	i	i
Cc1noc(-c2cccs2)c1C(=O)NCCc1ccc(F)cc1	i	i
O=C(CSc1cn(Cc2cccc(F)c2)c2ccccc12)N1CCCCC1	i	i
CC(=O)N1CCN(c2nc3c(s2)CC(C(=O)Nc2ccc(F)cc2C)CC3)CC1 (configuration not stated)	i	i
CCCCN1C(=O)C(C)(C(=O)Nc2ccc(OCC)cc2)Oc2cccnc21 (configuration not stated)	i	i
COc1ccc(C(C[N+](=O)[O-])Sc2cccc3cccnc23)cc1 (configuration not stated)	100	i
COc1cc(S(=O)(=O)NCCNc2cc(-n3cccn3)ncn2)c(C)cc1C	i	i
N#CCC(=O)c1ccc([N+](=O)[O-])cc1	98.5	i
COc1ccccc1NS(=O)(=O)c1cc(C(=O)Nc2ccccc2)ccc1C	i	i
COc1ccc(C=C2Oc3cc(OC(C)=O)ccc3C2=O)cc1OC	i	i
Cc1nn(Cc2ccc(Cl)c(Cl)c2)c(C)c1NC(=O)c1noc2c1CCCC2	100	i
COc1ccccc1C=C1Oc2c(ccc3c2CN(Cc2cccnc2)CO3)C1=O	i	i
COC(=O)C1CN(CCc2ccccc2)CCS(=O)(=O)N1Cc1ccc(C(F)(F)F)cc1 (configuration not stated)	77	i
Cc1cc(C)n(-c2nc3c(c(=O)n(C)c(=O)n3C)n2Cc2ccc(Cl)cc2Cl)n1	nt	i
COc1cccc(C=C2Oc3c(ccc4c3CN(Cc3ccco3)CO4)C2=O)c1	i	i
O=C(/C=C/c1ccc(F)cc1)n1cnc2ccccc21	i	i
Cc1ccccc1-n1c(O)c(C2=c3cc(Br)ccc3=NC2=O)sc1=O	63	i
CCCCOc1ccc(NC(=O)NCCN2CCN(S(C)(=O)=O)CC2)cc1	i	i
O=C(CSc1cn(Cc2ccc(Cl)cc2)c2ccccc12)N1CCOCC1	72	i
COc1ccc(/C=C/C(=O)NCCc2nc3ccccc3[nH]2)cc1	i	i
Cc1ccccc1N1CCN(C(=O)c2sc(Nc3ccc(F)cn3)nc2C)CC1	100.1	i
SMILES	mHTT-CaM PPI inh	Pf apPOL block
COc1cc(/C=C2/SC(=Nc3ccc(O)cc3)NC2=O)ccc1O	i	i
CCCCc1ccc(/C=C(\C#N)C(N)=S)s1	63	nt
CS(=O)(=O)NC1CC2CC1N(C(=O)Cc1cccs1)C2 (configuration not stated)	i	i
O=C(NCCCSC1CCCCC1)Nc1ccc(Cl)cc1	i	i
O=C(c1cccs1)N1CCC(c2nncn2-c2ccccc2)CC1	i	i
CCOc1ccccc1NC(=O)c1c(NC(=O)CNCC2CCCO2)sc2c1CCC2 (configuration not stated)	i	i
C/C=C/c1ccc(OCCOc2ccccc2C(C)=O)c(OC)c1	i	i
COc1cccc(C2=NN(C(=O)CN(C)C(C)=O)C(c3ccc(F)cc3)C2)c1 (configuration not stated)	i	i
Cc1ccccc1N1C(=O)NC(=O)/C(=C\c2cn(CC(=O)N3CCOCC3)c3ccccc23)C1=O	i	i
COc1cccc(C(=O)N2CCC(CCOc3ccc(F)cc3)CC2)c1	i	i
CCCn1cc(S(=O)(=O)Nc2cccc(C)c2)c2cccnc21	i	i
CCCC(=O)N1CCc2cc(OC)c(OC)cc2C1COc1ccc(OC)cc1 (configuration not stated)	i	i
C=CCc1cc(OC)ccc1OCC(O)CN1CCN(c2ccc(OC)cc2)CC1 (configuration not stated)	50!	i
COc1ccc2nc(NC(=O)CC3COc4ccccc4NC3=O)sc2c1 (configuration not stated)	i	i
NS(=O)(=O)c1ccc2c(c1)C1C=CCC1C(c1cccc3ccccc13)N2 (configuration not stated)	94	nt
COc1ccccc1CNC(=O)C(c1ccccc1)c1ccccc1	i	i
CCC(OCC(O)CNC(C)C)c1ccccc1 (configuration not stated)	i	i
CC(C)(C)C1=NOC(O)(C(F)(F)F)C1 (configuration not stated)	i	nt
O=[N+]([O-])c1cc(CN2CCCC2)c2cccnc2c1O	100.3	i
ClCCOc1nc(OCCCl)nc(OCCCl)n1	i	nt
Cc1ccccc1-n1cc(C(=O)O)c2ccccc2c1=O	i	i
COc1cc(OC)c(NC(=O)C2CCN(c3cc(=O)n(C)c(=O)n3C)CC2)cc1Cl	58.8	i
Cc1nn(-c2ccccc2)c2sc(C(=O)NC(C)C)cc12	i	i
O=C(Cn1[nH]c(-c2ccccc2)cc1=O)Nc1ccc(Cl)cc1	63.0	i
Cc1ccccc1NC(NC(=O)c1cccs1)C(=O)c1ccccc1 (configuration not stated)	i	i
SMILES	mHTT-CaM PPI inh	Pf apPOL block
CCCCC[C@@H](C)N1C[C@@H](COCc2ccccc2)Oc2cc(N3CC[C@H](N(C)C)C3)ccc2S1(=O)=O	100	i
COC(=O)c1ccc2occ(-c3oc4ccc(C(=O)OC)cc4c3O)c2c1	100	i
COc1ccccc1CNC(=O)C1CCN(c2nccn3nc(-c4cccs4)cc23)CC1	i	i
COc1cccc(-c2cn3c(n2)N(C(=O)Cc2cccs2)CCC3)c1	82	i
C=CCNC(=O)C1CC(=O)N(c2ccc(OCC(=O)Nc3cc(C)ccc3C)cc2)C1 (configuration not stated)	i	i
N#Cc1c(-c2ccccc2)cc(-c2cccs2)nc1Br	i	i
Cc1cc(C)cc(NC(=O)Cn2[nH]c3c(cnc4ccc(F)cc43)c2=O)c1	i	i
Cc1ccc(Cc2c(C)nc3nc(SCC(=O)NC4CC4)nn3c2C)cc1	i	i
CN(C)Cc1cc(Cl)ccc1O	i	i
Cc1oc(C(=O)O)cc1COc1ccc2c(C)c(C)c(=O)oc2c1C	i	i
O=[N+]([O-])c1ccccc1CNc1ccc2c(c1)CCC2	94	i
Cc1nc2ccccc2c(=O)n1Cc1ccco1	i	i
CCOC(=O)/C=C1\CN(Cc2ccccc2)S(=O)(=O)c2ccc(C(F)(F)F)cc21	i	i
COc1ccc(C2CC(c3ccc(Br)cc3)=NN2C(=O)CCCC(=O)O)cc1 (configuration not stated)	i	i
c1ccc(CCN2CCc3nc(N4CCN(c5ccccn5)CC4)ncc3C2)cc1	60	i
CN(C)CCNC(=O)c1ccc(Cl)c(Cl)c1	i	i
Cc1ccc(CNC(=O)c2c[nH]n3c(=O)cc(CSc4ccc(Cl)cc4)nc23)cc1	65	i
